How the values were obtained:
Details in all cases: concentration: 1 μM, replicates: in singlicate; n = 1
[1] = system: TYK2(JH2domain-pseudokinase)
TYRO3 = system: TYRO3
ULK1 = system: ULK1
ULK2 = system: ULK2
ULK3 = system: ULK3
VEGFR2 = system: T1, VEGFR2
T1 construct: gene KDR

VPS34 = system: T2, VPS34
T2 construct: gene PIK3C3

VRK2 = system: VRK2
WEE1 = system: WEE1
WEE2 = system: WEE2
WNK1 = system: WNK1
WNK2 = system: WNK2
WNK3 = system: WNK3
WNK4 = system: WNK4
YANK1 = system: T3, YANK1
T3 construct: gene STK32A

YANK2 = system: T4, YANK2
T4 construct: gene STK32B

YANK3 = system: T5, YANK3
T5 construct: gene STK32C

YES = system: T6, YES
T6 construct: gene YES1

YSK1 = system: T7, YSK1
T7 construct: gene STK25

YSK4 = system: T8, YSK4
T8 construct: gene MAP3K19
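Further: KINOMEscan kinase panel screen.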

SMILES | %Inh [1] [%] | %Inh (TYRO3) [%] | %Inh (ULK1) [%] | %Inh (ULK2) [%] | %Inh (ULK3) [%] | %Inh (VEGFR2) [%] | %Inh (VPS34) [%] | %Inh (VRK2) [%] | %Inh (WEE1) [%] | %Inh (WEE2) [%] | %Inh (WNK1) [%] | %Inh (WNK2) [%] | %Inh (WNK3) [%] | %Inh (WNK4) [%] | %Inh (YANK1) [%] | %Inh (YANK2) [%] | %Inh (YANK3) [%] | %Inh (YES) [%] | %Inh (YSK1) [%] | %Inh (YSK4) [%]
Cn1cc(-c2ccc3c(c2)CCN3C(=O)Cc2cc(F)cc(C(F)(F)F)c2)c2c(N)ncnc21 [GSK2635225] | 1 | 0 | 0 | 0 | 0 | 22 | 3 | 0 | 0 | 0 | 8 | 10 | 30 | 13 | 19 | 0 | 0 | 13 | 22 | 88
COc1cc(Nc2nccc(N3CCC(NS(=O)(=O)c4ccc(NC(C)=O)cc4)CC3)n2)cc(OC)c1OC [GSK1379825] | 84 | 76 | 21 | 11 | 97.4 | 0 | 34 | 0 | 75 | 0 | 0 | 16 | 25 | 23 | 2 | 7 | 0 | 39 | 16 | 32
Cc1ccc(NC(=O)c2ccc(Cl)c(Cl)c2)cc1-c1ccc(C(=O)Nc2ccncc2)cc1 [GSK1398460] | 0 | 10 | 15 | 0 | 6 | 6 | 0 | 0 | 11 | 6 | 0 | 0 | 0 | 17 | 12 | 7 | 22 | 29 | 26 | 83
NCCC(NC(=O)c1cc(Br)c(-c2ccnc3[nH]ccc23)s1)c1ccccc1.O=C(O)C(F)(F)F.O=C(O)C(F)(F)F (stereo not shown) [GSK1307810] | 7 | 0 | 30 | 8 | 16 | 55 | 25 | 23 | 4 | 0 | 0 | 0 | 24 | 37 | 10 | 0 | 18 | 14 | 4 | 97.3
CSc1ccc(NC2=C(c3ccc(Cl)cc3)C(=O)NC2=O)cc1 [SB-317658] | 0 | 0 | 19 | 0 | 12 | 0 | 22 | 13 | 5 | 0 | 20 | 24 | 4 | 0 | 0 | 2 | 33 | 0 | 0 | 21
COc1cccc(C2=C(Nc3cccc(O)c3)C(=O)NC2=O)c1 [SB-390771] | 25 | 0 | 17 | 0 | 23 | 3 | 0 | 10 | 20 | 12 | 13 | 25 | 7 | 35 | 0 | 0 | 2 | 15 | 16 | 43
CC(C)c1nc(-c2cccc(NS(=O)(=O)c3c(F)cccc3F)c2)c(-c2ccnc(Nc3ccc(N4CCOCC4)nc3)n2)s1.Cl [GSK1723980] | 60 | 72 | 22 | 13 | 93.5 | 91 | 0 | 0 | 18 | 0 | 3 | 0 | 5 | 4 | 15 | 9 | 19 | 99.7 | 1 | 91.8
COc1cccc(-c2nc(-c3ccccc3)[nH]c2-c2ccncc2)c1 [SB-610250] | 93.1 | 0 | 8 | 0 | 28 | 0 | 0 | 43 | 9 | 0 | 9 | 0 | 33 | 29 | 10 | 4 | 0 | 8 | 100 | 100
Fc1cc(Cl)ccc1Nc1ccnc2cc(-c3ccc(CN4CCOCC4)o3)ccc12 [GW560109] | 29 | 83 | 15 | 8 | 34 | 82 | 0 | 27 | 0 | 0 | 10 | 4 | 1 | 8 | 8 | 21 | 24 | 84 | 0 | 71
N#CC1(c2cccc(C(=O)Nc3cccc(Oc4ccc5nc(NC(=O)C6CC6)sc5n4)c3)c2)CC1 | 0 | 53 | 0 | 0 | 0 | 99.7 | 0 | 19 | 0 | 5 | 6 | 0 | 0 | 0 | 0 | 9 | 0 | 98.7 | 37 | 98.9
COc1cc(Nc2ccnc3cc(-c4ccncc4)ccc23)cc(OC)c1OC.Cl [GW494610] | 18 | 89 | 100 | 0 | 15 | 0 | 0 | 19 | 0 | 18 | 22 | 4 | 16 | 19 | 2 | 32 | 9 | 76 | 0 | 98.5
CNc1nccc(-c2ccc3c(N)n[nH]c3c2)n1 [GSK2206003] | 89 | 0 | 42 | 41 | 9 | 31 | 15 | 18 | 9 | 7 | 1 | 0 | 4 | 2 | 62 | 53 | 20 | 24 | 20 | 76
Cc1ccc(O)cc1Nc1ccnc2cc(-c3ccc(CN4CCCCC4)o3)ccc12 [GW557777] | 0 | 59 | 0 | 0 | 0 | 93.6 | 0 | 0 | 5 | 0 | 0 | 0 | 0 | 0 | 10 | 0 | 0 | 99.8 | 0 | 13
CS(=O)(=O)c1cccc(CNc2nc(Nc3ccc4c(c3)CCC(=O)N4)ncc2C(F)(F)F)c1 | 0 | 0 | 69 | 70 | 66 | 68 | 0 | 0 | 0 | 0 | 0 | 0 | 0 | 0 | 0 | 0 | 0 | 0 | 0 | 99
Nc1ncc(-c2cn[nH]c2)c2scc(-c3ccc4c(c3)CCN4C(=O)Cc3ccccc3)c12 [GSK2593067] | 16 | 6 | 9 | 0 | 9 | 53 | 33 | 0 | 0 | 12 | 4 | 31 | 52 | 23 | 3 | 0 | 30 | 57 | 6 | 81
CN(C)c1ncnc2nc[nH]c12 [SKF-31736] | 26 | 0 | 14 | 42 | 21 | 5 | 47 | 38 | 0 | 0 | 15 | 0 | 10 | 13 | 0 | 0 | 0 | 0 | 0 | 10
CCn1c(-c2nonc2N)nc2c(-c3ccccc3)ncc(OCCCN)c21.O=C(O)C(F)(F)F.O=C(O)C(F)(F)F [GSK260205] | 95.2 | 0 | 9 | 0 | 4 | 21 | 0 | 28 | 2 | 8 | 22 | 14 | 32 | 15 | 99.4 | 87 | 50 | 28 | 23 | 99.6
Nc1ncc(-c2ccc3nccc(-c4ccncc4)c3c2)cc1S(=O)(=O)N1CCCCC1 [GSK1693850] | 12 | 0 | 0 | 0 | 10 | 18 | 95.5 | 2 | 0 | 0 | 1 | 4 | 13 | 64 | 5 | 0 | 0 | 10 | 13 | 69
Cc1ccc(NC(=O)c2ccnc(N3CCCCC3)c2)cc1-c1ccc(C(=O)NCC2CC2)cc1 [GW775610] | 0 | 0 | 0 | 0 | 0 | 0 | 0 | 100 | 0 | 37 | 0 | 9 | 0 | 0 | 0 | 10 | 0 | 0 | 0 | 0
O=C(O)C(F)(F)F.O=c1[nH]ccc2nc(N[C@@H]3CCNC3)nc(Nc3ccc4c(c3)S(=O)(=O)CC4)c12 [GSK2181306] | 57 | 2 | 99.9 | 99.5 | 98.6 | 36 | 88 | 89 | 18 | 0 | 0 | 29 | 0 | 0 | 70 | 0 | 8 | 20 | 97.4 | 99.7
